Records with an inconclusive call do not appear. Entries that show only a call come without a potency. Calls of active or inactive are those of the source. Calls come from the whole dose curve; as a rule, active = well fitted activation curve with a large enough effect; inconclusive = small, poorly fitted or top-dose-only effect; inactive = no such curve, though single readings can be large or run the other way.
Assay: qHTS Assay for Rab9 Promoter Activators: Initial hit validation from the primary screen
Details: Huh7 Rab9 promoter luciferase reporter, 24 h; series mostly up to 46.1 µM
Description: NIH Chemical Genomics Center [NCGC] NIH Molecular Libraries Probe Production centers Network [MLPCN] MLPCN Grant: MH089537-01 Assay Submitter (PI): Yiannis A. Ioannou NCGC Assay Overview: Niemann Pick Type C (NPC) is a rare neurodegenerative lipidosis that is characterized by lipid storage in the endosomal/lysosomal system. Treatment modalities for this devastating disease are currently non-existent due to the severe obstacles associated with accessing the central nervous system with proteins or genes (Ioannou, 2000). We have developed a new paradigm, termed "Orphan Receptor Bypass Therapy" (ORByT), to address these disorders. This paradigm posits the existence of endogenous "suppressor" proteins whose expression can dramatically improve LSD pathogenesis. The goal is the identification/discovery of small chemical compounds that can modulate the expression of these proteins and provide a new treatment modality for these devastating disorders. One such protein whose overexpression reverses aspects of the NPC phenotype is Rab9. We have developed and optimized a cell based luciferase reporter assay in 1536 well format for the identification of up-regulators of the Rab9 promoter. This assay presents data on the validation of hits from the primary screen.
The Rab9 promoter is cloned in front of the luciferase reporter gene, therefore […] promoter activation results in luciferase expression. Frozen stock of the Rab9 promoter transfected Huh7 cells were obtained from the laboratory of Dr. Yiannis Ioannou (The Mount Sinai School of Medicine, New York, NY). Cells were propagated and maintained at NCGC in medium containing RPMI-1640 supplemented with 10% FBS, 2mM L-glutamine, and 50ug/ml penicillin/streptomycin. Cells were harvested in and plated for assays in OP-MEM I reduced-serum medium supplemented with 10% FBS. The Amplite luciferase reporter gene assay kit was purchased from ABD Bioquest and prepared/stored according to manufacturers recommendations. qHTS Assay Setup: 1.Dispensed 5ul of Huh7 cells stably expressing Rab9-luciferase at a density of 1500 cells per well 1536-well plates. 2.Incubate cells at 37C, 5% CO2, and 95% humidity for 2 hours. 3.Transferred 23nl per well of compound in DMSO solution. 4.Incubated at 37C, 5% CO2, and 95% humidity for 24 hours. 5.Dispensed 3ul per well of Amplite reagent(ABD Bioquest) per well. 6.Incubate at ambient for 10 minutes. 7.Read using the luminescence protocol on the ViewLux plate reader (Perkin Elmer).
Potency is the fitted concentration of half-maximal effect.

| SMILES | Potency |
| --- | --- |
| COc1ccccc1NC(=S)NCc1ccc(Cl)cc1 | inactive |
| CC(C)CC(=O)N1CCN(c2ccc(NC(=O)c3ccco3)cc2)CC1 | inactive |
| N#CC/C(N)=N/NC(=O)CCCNc1ncc(C(F)(F)F)cc1Cl | 19900 nM (active) |
| COc1ccc(-c2nnc(SCC(=O)/C(C#N)=C(\C)N)o2)cc1 | 315 nM (active) |
| CCOC(=O)c1ccccc1NC(=O)CSc1nnc(Cc2cccn2C)n1-c1ccc(F)cc1 | inactive |
| CN(C)C(=O)[C@H]1C[C@H]1[C@@H](O)[C@H](CO)NC(=O)[C@H](COCc1ccccc1)NC(=O)OC(C)(C)C | inactive |
| Cc1ccc(NC(=O)NC(=O)c2ccccc2)cc1F | 445 nM (active) |
| CCC(=O)Nc1cc(-c2cc3ccccc3oc2=O)ccc1OC | 791 nM (active) |
| O=C(CCS(=O)(=O)c1ccccc1)Nc1ccc(-c2nc3ccccc3s2)cc1 | 223 nM (active) |
| Cc1nc(SCC(=O)NC(=O)NC(C)(C)C)nc(C)c1C | inactive |
| CC(=O)Nc1ccc(NC(=O)COc2ncnc3ccccc23)cc1 | inactive |
| CCOCC(=O)Nc1c(C(=O)Nc2ccc3c(c2)OCCO3)oc2ccccc12 | 628 nM (active) |
| COc1ccc(C(c2nnnn2CCc2ccccc2)N2CCN(C3CCCC3)CC2)cc1 (stereo not given) | inactive |
| COc1cccc(C(C(=O)NC2CCCC2)N(CCC(C)C)C(=O)CCC(=O)Nc2cc(C)on2)c1 (stereo not given) | inactive |
| Fc1ccc(-c2nc3nc4ccccc4nc3n2Cc2ccco2)cc1 | inactive |
| CC(=O)Nc1ccc(-c2csc(Nc3ncccn3)n2)cc1 | 353 nM (active) |
| COc1ccc(NC(=O)CSc2ccc([N+](=O)[O-])cc2)cc1S(=O)(=O)N1CCOCC1 | inactive |
| CCOC(=O)CSc1nc2cc(C)ccc2cc1C#N | 996 nM (active) |
| O=C(c1cc2cc([N+](=O)[O-])ccc2oc1=O)n1cccn1 | inactive |
| COc1ccccc1N(C(=O)c1snc(C(N)=O)c1N)C(C(=O)NC1CCCCC1)c1cccc(OC)c1OC (stereo not given) | inactive |

| SMILES | Potency |
| --- | --- |
| C=CCOC(=O)N1CCN(c2cccc(C(F)(F)F)c2)CC1 | inactive |
| O=C(COc1ccccc1F)Nc1ccc(-c2nc3ccccc3s2)cc1 | 223 nM (active) |
| Cc1ccc(C2C3=C(CC(C)(C)CC3=O)N(CCN3CCOCC3)C3=C2C(=O)CC(C)(C)C3)cc1 | inactive |
| CC1CCc2sc(C(=O)NNC(=S)NC3CC3)cc2C1 (stereo not given) | 19900 nM (active) |
| O=C(CCc1cccc(Cl)c1)NC1CCCN(Cc2ccccc2F)C1 (stereo not given) | inactive |
| CCc1cc2c(N=Nc3c(O)[nH]c4ccccc34)ncnc2s1 | inactive |
| COc1ccc([N+](=O)[O-])cc1COc1ccc2c(-c3ccccc3)cc(=O)oc2c1 | inactive |
| COc1ccc(NC(=S)NNC(=O)c2cccs2)cc1 | 31500 nM (active) |
| COCc1cc(C)nc(N/N=C/c2ccc(-c3ccc(Cl)cc3[N+](=O)[O-])o2)c1C#N | inactive |
| CCCCn1c(CCNC(=O)c2cccs2)nc2ccccc21 | inactive |
| NCCOc1ccccc1-c1ccccc1 | inactive |
| S=C1NCN(CCc2ccccc2)CN1Cc1ccccc1 | inactive |
| O=C(NCCSCc1c(F)cccc1Cl)c1ccc(CN2CCOCC2)cc1 | inactive |
| Cc1ccc2nc(Nc3ccc(Cl)cc3)c3nncn3c2c1 | inactive |
| COc1ccc(C2(CNC(=O)/C=C/c3ccco3)CCCC2)cc1OC | inactive |
| CC(=O)Nc1nnc(SCC(=O)NCCOc2ccccc2)s1 | inactive |
| O=C(O)C1=CC[C@@H](c2ccc(Cl)cc2)N(S(=O)(=O)c2ccc(Cl)cc2)[C@H]1c1ccccc1 | inactive |
| COc1ccc(NC(=O)CCCN2C(=O)C(c3ccccc3)Oc3cccnc32)cc1OC (stereo not given) | inactive |
| Nc1ccccc1C(=O)N/N=C1/C2CN3CCN(C2)CC1(Cc1ccccc1)C3 | inactive |
| Cc1cccc(N2CCN(C(=S)c3ccccc3)CC2)c1 | inactive |
